Data: PubChem BioAssay (NCI)
The panel holds about 83,000 compounds, 20% with a hit somewhere; the sample as a whole holds those more often.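 Percent growth is the endpoint: 0 to 100 indicates growth inhibition (40 means 60% inhibition), 0 means no net growth, and negative values indicate cell death.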 Values without a mark were called inactive. Activity calls are given as the source filed them. The calls were made as follows: active = growth percent below 10; inactive = the rest.

system: HCT-116 colon; assay: NCI-60 one-dose screen, 48 h (100 = growth as untreated, 0 = no growth, -100 = all killed); conditions: 10 µM

| Structure (SMILES) | growth |
| --- | --- |
| N#Cc1c(Cl)nc(SCc2ccc(F)cc2)nc1-c1ccc(F)cc1 | 81.5% |
| CC1=N/C(=C\c2ccc(N(C)C)cc2)C(=O)N1CCc1ccc(S(N)(=O)=O)cc1 | 94.3% |
| CC1(C)CC[C@]2(C(=O)O)CC[C@]3(C)C(=CC[C@@H]4[C@@]5(C)C/C(=C/c6ccncc6)[C@H](O)C(C)(C)[C@@H]5CC[C@]43C)[C@@H]2C1 | 26% |
| Cc1ccc(/C=C/C(=O)c2ccc(NC(=O)CSc3nnc(-c4c[nH]c5ccccc45)n3-c3ccccc3)cc2)c(C)c1 | -4.32% (active) |
| COC1=C[C@]23CCC(=O)N2CCc2cc4c(cc2[C@@H]3[C@@H]1OC(=O)CCCC(C)C)OCO4 | 19.2% |
| COC(=O)c1c(C(=O)OC)c2n(c1C)[C@@H]([C@@H](C)[C@H]1CC[C@H]3[C@@H]4CCC5=CC(=O)CC[C@]5(C)[C@H]4CC[C@]13C)SC2 | 23.2% |
| O=C(CNc1nc(-c2ccccc2)cs1)Nc1cccc([N+](=O)[O-])c1 | -34.2% (active) |
| CN(C(=O)c1ccc(C(C)(C)C)cc1)c1sc2c(c1C#N)CCC(=O)C2 | -9.14% (active) |
| Cc1cc(C)nc(NS(=O)(=O)c2ccc(N/C(N)=N/c3nccc(-c4ccccc4)n3)cc2)n1 | 76.6% |
| O=C(NO)c1ccc(Cn2ccc3c(Nc4ccccc4)ncnc32)cc1 | -9.89% (active) |
| Cc1noc2c(Cc3ccccc3)nn(CC(=O)N/N=C/c3ccc(Br)cc3)c(=O)c12 | 24.7% |
| N#Cc1c(-c2ccc(F)cc2)nc(SCc2ccc([N+](=O)[O-])cc2)nc1N1CCOCC1 | 64.4% |
